Measurements as given in publication PMC4336329 (PLoS ONE, 2015).
Hit rate of the full screen: of about 310,000 compounds, about 2,200 (0.71%) showed an effect of 50% or more. The effect is printed as a negative number. Only a selection was taken, and strong results are over-represented in it overall.

target: human ether-à-go-go-related gene (hERG) potassium channel (human, UniProt Q12809); experiment: primary screen, population patch clamp on CHO cells stably expressing hERG; higher = less effect of the substance
Sequence (Q12809 whole entry, looked up): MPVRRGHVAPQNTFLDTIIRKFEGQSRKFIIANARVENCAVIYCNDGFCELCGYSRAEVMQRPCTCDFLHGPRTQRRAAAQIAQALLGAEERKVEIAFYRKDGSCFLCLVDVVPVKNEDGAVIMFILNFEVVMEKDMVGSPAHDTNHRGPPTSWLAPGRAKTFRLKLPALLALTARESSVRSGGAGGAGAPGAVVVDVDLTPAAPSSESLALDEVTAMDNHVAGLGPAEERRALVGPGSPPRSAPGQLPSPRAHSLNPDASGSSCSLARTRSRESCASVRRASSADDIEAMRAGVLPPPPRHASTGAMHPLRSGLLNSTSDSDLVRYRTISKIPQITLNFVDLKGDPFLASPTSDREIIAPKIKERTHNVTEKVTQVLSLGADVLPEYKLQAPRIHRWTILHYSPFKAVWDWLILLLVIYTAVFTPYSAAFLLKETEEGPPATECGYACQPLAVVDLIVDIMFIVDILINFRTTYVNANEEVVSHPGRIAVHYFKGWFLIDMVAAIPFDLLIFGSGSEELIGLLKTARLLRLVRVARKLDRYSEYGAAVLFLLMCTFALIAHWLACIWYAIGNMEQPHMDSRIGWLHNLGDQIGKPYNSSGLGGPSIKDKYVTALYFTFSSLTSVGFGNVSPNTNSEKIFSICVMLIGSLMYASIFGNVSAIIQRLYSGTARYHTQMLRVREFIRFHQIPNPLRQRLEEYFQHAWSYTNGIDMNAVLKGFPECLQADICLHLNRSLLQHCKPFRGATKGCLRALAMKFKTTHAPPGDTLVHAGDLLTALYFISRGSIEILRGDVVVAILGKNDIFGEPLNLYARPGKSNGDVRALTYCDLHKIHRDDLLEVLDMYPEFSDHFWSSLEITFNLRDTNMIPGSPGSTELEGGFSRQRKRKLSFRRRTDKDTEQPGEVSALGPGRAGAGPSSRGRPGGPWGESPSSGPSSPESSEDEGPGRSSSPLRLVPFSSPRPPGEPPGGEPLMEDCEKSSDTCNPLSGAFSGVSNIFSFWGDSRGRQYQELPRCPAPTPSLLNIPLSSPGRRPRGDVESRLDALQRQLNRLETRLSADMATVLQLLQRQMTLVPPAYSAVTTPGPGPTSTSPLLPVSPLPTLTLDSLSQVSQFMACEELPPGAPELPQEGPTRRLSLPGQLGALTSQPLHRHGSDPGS

| SMILES | hERG current change (%, negative = inhibition) at 1uM |
| --- | --- |
| N/C(Cc1ccc([N+](=O)[O-])cc1)=N\OC(=O)c1ccc(Br)cc1 | -3.44% |
| Cc1ccc(Cl)cc1S(=O)(=O)N1CCC(C(=O)NC2CCN(Cc3ccccc3)CC2)CC1 | -66.1% |
| Brc1ccc2c(c1)C(OC1CN3CCC1CC3)c1ccccc1CS2.O=C(O)/C=C\C(=O)O (stereo not drawn) | -27.6% |
| COc1ccccc1Nc1nc(N)nc(CN2CCC(C)CC2)n1 | -37.3% |
| O=C(N/C(=C/c1ccc2c(c1)OCO2)C(=O)N1CCOCC1)c1cccs1 | 9.57% |
| CCCC1CC(C)(c2csc(Nc3ccc(OCC)cc3)n2)OC1=O (stereo not drawn) | -0.99% |
| COc1ccc(/C=C/CN2CCCC(CCC(=O)NCc3ccc(F)c(F)c3)C2)cc1 (stereo not drawn) | -54.3% |
| CCc1ccc(CNC(=O)CCCC(=O)n2nc(C)c3ccccc32)cc1 | 16.1% |
| O=C(O)c1ccc(S(=O)(=O)c2ccc3c(c2)C(=O)N(NC(=O)c2ccncc2)C3=O)cc1 | 5.01% |
| Cc1ccc2nc3nc(NCC4CCCO4)c(C(=O)NC4CCCCC4)cc3c(=O)n2c1 (stereo not drawn) | -76.8% |
| Cn1c(CCN2CCCCC2)nc2cc(NC(=O)COc3ccccc3)ccc21 | -51.9% |
| CCOC(=O)c1c(NC(=S)Nc2ccccc2)sc2c1CCCCC2 | 12.8% |
| N#CCC(=O)Nc1nc(-c2ccc3c(c2)OCCO3)cs1 | 8.5% |
| COC(=O)c1[nH]c2ccc(C)cc2c1NC(=O)NC1CCCCC1 | 9.66% |
| COc1ccc(NC2CCCN(C(=O)CSc3ccccc3)C2)cc1 (stereo not drawn) | 8.31% |
| Cn1cnnc1SCC(=O)Nc1sc2c(c1C(N)=O)CCC2 | 13.3% |
| O=C(Nc1ccnn1C1CCN(Cc2cccc(F)c2F)CC1)C1CCCC1 | 8% |
| O=C(NNc1ccccc1F)c1ccccc1 | 2.87% |
| Cc1cccn2c(=O)c3cc(C#N)c(=NC(=O)c4cccs4)n(CC(C)C)c3nc12 | 7.98% |
| O=C1OCCC1Sc1nc2ccccc2c(=O)n1Cc1ccc(F)cc1 (stereo not drawn) | -37.5% |
| CC(C)(C)c1csc(NC(=O)c2c(F)c(F)c(F)c(F)c2F)n1 | -2.19% |

| SMILES | hERG current change (%, negative = inhibition) at 1uM |
| --- | --- |
| CC(=O)c1ccc(OCC(O)CN2CCN(c3ccc(F)cc3)CC2)cc1.Cl (stereo not drawn) | -64.9% |
| Cc1ccc(C)c(CSc2ccc3nnc(-c4ccccn4)n3n2)c1 | -54.3% |
| CCOc1ccc(OCC)c(S(=O)(=O)NNC(=O)c2c(C)nc3ccccn23)c1 | 5.91% |
| CCOCCCN(C)C1CCN(C(=O)c2oc3ccccc3c2NC(=O)COc2ccc(F)cc2)CC1 | -85.9% |
| Cc1ccsc1/C=N/n1c(-c2ccncc2)n[nH]c1=S | 19.8% |
| COc1ccccc1NS(=O)(=O)c1cccc(C(=O)NCC(c2ccc(F)cc2)N2CCOCC2)c1 (stereo not drawn) | -2.64% |
| Cc1ccc(NC(=O)CSCC(=O)Nc2ccc(S(=O)(=O)N3CCOCC3)cc2)cc1 | 11.4% |
| O=C(c1sc2ccccc2c1Cl)N1CCN(c2ncccn2)CC1 | 6.43% |
| CC12CCC(C(=Nc3ccc(N=C4C(=O)C5(C)CCC4C5(C)C)cc3)C1=O)C2(C)C | 8.42% |
| O=S(=O)(Nc1cccc(-c2ccc(N3CCCCCC3)nn2)c1)c1cccc(F)c1 | 14.3% |
| COc1ccc(CNC(=O)C2(CC3CC(c4ccccc4)=NO3)CCN(C(=O)Cc3ccc(F)cc3)CC2)cc1 (stereo not drawn) | 12.8% |
| CN(C)S(=O)(=O)c1cccc(C(=O)N(Cc2ccc(F)cc2)Cc2ccco2)c1 | -14.6% |
| CCOC(=O)c1c(NC(=O)c2cc(CC(C)C)on2)sc(C(C)=O)c1C | 12.5% |
| COc1cccc(NC(=O)C(Sc2nc3ccccc3c(=O)n2CC(C)C)c2ccccc2)c1 (stereo not drawn) | 6.46% |
| COCCNC(=S)Nc1ccc2nc(N3CCOCC3)cc(C)c2c1 | 14.9% |
| CNc1ccccc1C(=O)OCC(=O)c1ccc(F)cc1 | 7.17% |
| CCOC(=O)CS(=O)(=O)c1ccc(O)cc1 | 26.2% |
| COc1ccccc1OCC(=O)N1CCC2(CC1)CC(=O)c1ccccc1O2 | -4.96% |
| COc1cccc(CN2CCN(Cc3[nH]c4ccccc4c3C)CC2CCO)c1 (stereo not drawn) | -11.2% |
| O=[N+]([O-])c1ccc(CN2CCC(Cc3ccccc3)CC2)cc1 | -9.62% |
| COc1ccc(CCC(=O)N2CCN(C(=O)c3ccccc3)CC2)cc1 | 14.6% |

| SMILES | hERG current change (%, negative = inhibition) at 1uM |
| --- | --- |
| Cc1ccc(C(=O)COC(=O)CCC(=O)Nc2ccccc2Cl)cc1[N+](=O)[O-] | 8.32% |
| COc1ccc(CNC(=O)C2CSC(=O)C2)cc1 (stereo not drawn) | 8.88% |
| N=c1c(C(=O)NC2CCCC2)cc2c(=O)n3ccccc3nc2n1CC1CCCO1 (stereo not drawn) | -94.4% |
| COc1ccc(CCn2c(SCCN3CCCCC3)nc3ccccc3c2=O)cc1OC | -8.22% |
| Br.COc1ccc(C(=O)CN2CCCCC2)cc1 | 13.9% |
| COc1cc(CN2CCC(n3nccc3NC(=O)C3CC3)CC2)cc(OC)c1 | -29.5% |
| O=C(NCC1CCCN(Cc2cccc(C(F)(F)F)c2)C1)c1ccc(F)cc1 (stereo not drawn) | -5.71% |
| Cc1cc(N2CCC(C(=O)NCC3CC3)CC2)nc(-c2ccccc2)n1 | -53% |
| N=c1c(C(=O)NCC2CCCO2)cc2c(=O)n3ccccc3nc2n1Cc1ccc(Cl)cc1 (stereo not drawn) | -81.9% |
| Cc1cc(C)nc(SCc2nnc(SCC(N)=O)n2Cc2ccco2)n1 | -3.7% |
| COc1ccc(F)cc1CN1CCN(CC(=O)Nc2ccccc2C(=O)NC2CC2)CC1 | -88.8% |
| COc1ccc(CNC(=O)c2ccccc2C(=O)O)cc1 | 0.458% |
| O=C(CCNS(=O)(=O)c1cccc2nsnc12)Nc1ccc2c(c1)OCCO2 | 12% |
| Cc1ccc(S(=O)(=O)NC(=O)NCc2ccc(Cl)cc2)cc1 | 10.1% |
| Cc1ccc(CNC(=O)c2cnccn2)cc1 | 11.4% |
| CCOC(=O)N1CCN(C(C)C(=O)c2c[nH]c3ccccc23)CC1 (stereo not drawn) | -0.111% |
| O=C(Nc1ccnn1C1CCN(CC(O)CO)CC1)C1CCCC1 (stereo not drawn) | 12.5% |
| CC(=O)Nc1ccc(CN2CCC(CO)(CCOc3ccccc3)CC2)cc1 | -43.8% |
| CNS(=O)(=O)c1cccc(C(=O)OCC(=O)c2cc3ccccc3o2)c1 | 21% |
| Cc1cc(-n2cccn2)ccc1CN1CCN(CC(C)C)C(CCO)C1 (stereo not drawn) | 0.354% |
| Cc1ccc(Cn2c(=N)c(C(=O)NCCN3CCOCC3)cc3c(=O)n4ccccc4nc32)cc1 | -8.25% |

| SMILES | hERG current change (%, negative = inhibition) at 1uM |
| --- | --- |
| Cc1ccccc1NC(=O)NCCc1ccc(Cl)cc1 | 8.42% |
| CCn1c(-c2cc(-c3ccc(C)c(C)c3)nc3ccccc23)n[nH]c1=S | 16.2% |
| Cc1ccc(CN2C3CCCC2CC(NC(=O)c2ccc(C)cc2)C3)cc1 (stereo not drawn) | -77.3% |
| CCC1CCCCN1CCCNC(=O)C1CCC(CNS(=O)(=O)c2c(C)cc(C)cc2C)CC1 (stereo not drawn) | -3.19% |
| COc1ccc(Cl)cc1NC(=O)NN1CCN(C)CC1 | -7.68% |
| CC1CCN(CCOCCOc2ccc(Br)cc2Cl)CC1.O=C(O)C(=O)O | -52% |
| COc1ccc(CCNC(=O)CCn2c(=O)c3ccccc3n(CC(=O)NCC3CCCO3)c2=O)cc1OC (stereo not drawn) | 9.7% |
| COCCNC(=S)N(Cc1cccs1)Cc1cc2cccc(C)c2[nH]c1=O | 15.9% |
| CCCCn1c(N)c(N(CC)C(=O)c2ccc(C#N)cc2)c(=O)[nH]c1=O | 14.4% |
| CCN(CC)Cc1c(O)ccc2occ(C(=O)c3ccc(OC)cc3)c12 | -64.2% |
| CC(C)=CCN1CCN(Cc2cccn2-c2ccccn2)CC1CCO (stereo not drawn) | -19.9% |
| Cc1c(C(=O)N2CCC(Cc3ccccc3)CC2)sc2ncnc(N3CCC(C)CC3)c12 | 9.72% |
| CCCCNC(=O)N1CCN(c2ccccc2OC)CC1 | 5.81% |
| Cc1cc(=O)[nH]c(SCC(=O)NCC2CCCCC2)c1C#N | 16% |
| Cc1ccccc1N(CC(=O)NCc1ccc2c(c1)OCO2)C(=O)CCC(=O)Nc1ccccn1 | 6.43% |
| COc1ccccc1CCNC(C)CCc1ccc(O)cc1 (stereo not drawn) | -10.8% |
| O=C(CCc1ccccc1)Nc1sc2c(c1C(=O)O)CCCC2 | 20.1% |
| NC(=O)C1(N2CCCCC2)CCN(CC(=O)Nc2ccccc2-c2ccccc2)CC1 | 15.5% |
| O=Cc1ccc(-c2ccc(C(=O)O)cc2)o1 | -2.38% |
| COCCCn1c(=N)c(C(=O)NCc2ccc3c(c2)OCO3)cc2c(=O)n3ccccc3nc21 | -87.4% |
| CCN(CC)c1ccc(NC(=O)CN2CCN(CC(=O)Nc3ccccc3OC)CC2)cc1 | -0.407% |
